Data taken from PubChem BioAssay (NCI).
Values joined by “and” are separate entries in the source; they are usually repeats but may differ in a detail not shown here. Identical values can stand only once. Compounds without any hit were thinned out: in the full panel of roughly 83,000, 20% have a hit.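 Plates (96-well) were seeded with cells, treated with compound at one concentration, and incubated for 48 hours before percent growth was determined.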 Active and inactive are the calls of the source. The calls were made as follows: active = growth percent below 10; inactive = the rest.

What follows are compounds tested on NCI-H460 lung (assay: NCI-60 one-dose screen, 48 h (100 = growth as untreated, 0 = no growth, -100 = all killed)). Conditions: 10 µM unless noted.
In the case of `Cc1cc(O)c(C(C)C)cc1N`, the growth is reported as 121% (inactive) and 103% (inactive).
In the case of `O=C(c1ccc(Cl)cc1)C(NCCO)c1ccc(Cl)cc1` (stereo unspecified), the growth is reported as 100% (inactive) and 114% (inactive).
In the case of `O=C(O)CN(CCN(CC(=O)O)CC(=O)O)CCN(CC(=O)O)CC(=O)O`, the growth is reported as -51.4% (active) and 119% (inactive).
In the case of `O=S1(=O)CC(Br)C(Br)C1` (stereo unspecified), the growth is reported as 107% (inactive) and 97.5% (inactive).
For `Cc1ccc(S(=O)(=O)Nc2ccc3cc([N+](=O)[O-])ccc3c2[N+](=O)[O-])cc1`, the growth was 76.4% (inactive) and 91.3% (inactive).
With `O=C(O)CSCc1nc2ccccc2[nH]1` the growth was 105% (inactive).
`CCc1c(CC(=O)O)c2cc(C)ccc2n1Cc1ccc(Cl)cc1` was tested, and the growth was 103% (inactive) and 95.8% (inactive).
For `COc1cc(/C=N/Nc2nc3c([nH]2)c(=O)n(C)c(=O)n3C)ccc1O`, the growth was 109% (inactive) and 111% (inactive).
In the case of `O=C1C2=C(C(=O)c3ccccc31)C(O)(S(=O)(=O)O)C(O)(S(=O)(=O)O)C1N=CC=CC21` (stereo unspecified), the growth is reported as 12.2% (inactive) and 4.17% (active).
`COc1c(/C(C)=N/N=c2sc(C(C)=O)nn2-c2ccc(Cl)cc2)c(Oc2ccccc2)c(OC)c2occc12` was tested, and the growth was 99.2% (inactive) and 103% (inactive).
With `O=[N+]([O-])c1ccccc1N(S(=O)(=O)c1ccccc1)S(=O)(=O)c1ccccc1` the growth was 108% (inactive) and 114% (inactive).
With `CCOc1ccc2c(S(=O)(=O)O)cccc2c1[N+](=O)[O-]` the growth was 99.1% (inactive) and 105% (inactive).
In the case of `CC1=C(/C=C/C(C)=C/C=C/C(C)=C/C(=O)O)C(C)(C)CCC1`, the growth is reported as 91.2% (inactive) and 91.7% (inactive) and 90.6% (inactive).
`CCN(CC)C(=O)c1cccnc1` was tested, and the growth was 111% (inactive).
In the case of `COc1ccc(S(=O)(=O)N2CCOCC2)cc1NC(=O)c1[nH]c(C)c2c1CCCCC2=O`, the growth is reported as 103% (inactive) and 75.9% (inactive).
`CCC(=O)C(CC)c1cccc(OC)c1` (stereo unspecified) was tested, and the growth was 107% (inactive).
In the case of `Cn1cc(-c2cc3c(Nc4ccc(CC(=O)Nc5cc(C(C)(C)C)on5)cc4)ncnc3[nH]2)cn1`, the growth is reported as -4.56% (active) and 3.41% (active).
`C[N+](C)(C)CN1C(=O)c2ccccc2C1=O` was tested, and the growth was 105% (inactive).
For `O=[N+]([O-])c1ccc2nc3c4ccccc4c4ccccc4c3nc2c1`, the growth was 68.4% (inactive).
With `COc1ccccc1/C=N\N=C(N/N=C/c1ccccc1OC)N/N=C/c1ccccc1OC` the growth was 46.3% (inactive) and 12.8% (inactive).
With `CN(C)c1ccc(C(Cc2ccc3ccccc3n2)Cc2ccc3ccccc3n2)cc1` the growth was 26.5% (inactive) and 73.7% (inactive).
In the case of `CO/N=C/C=C\C(=O)N/C=C/C[C@H]1/C=C/[C@H](O)/C=C\C=C\c2cccc(O)c2C(=O)O1`, the growth is reported as 16.9% (inactive) and 8.82% (active).
`CCN(CC)CCCC(C)Nc1cnc(C(=O)Nc2cc(F)cc3cccnc23)cn1` (stereo unspecified) was tested, and the growth was 69.5% (inactive) and -75.9% (active).
In the case of `O=[N+]([O-])c1ccc(N/N=C\c2cc(Br)ccc2O)nc1`, the growth is reported as 2.22% (active) and 0.392% (active).
With `COc1ccc(NC(=S)Nc2ccccn2)cc1` the growth was 100% (inactive).
With `CN(C)c1ccc(/C=C(\C#N)c2ccccc2)cc1` the growth was 11.2% (inactive) and 20.8% (inactive) and 12.2% (inactive).
With `CN(C)CCCN1c2ccccc2Sc2ccc(Cl)cc21` the growth was 101% (inactive) and 105% (inactive) and 100% (inactive).
For `O=S(=O)(Nc1ccccc1)C1CCCCC1`, the growth was 112% (inactive) and 118% (inactive).
With `CC1=C(/C=C/C(C)=C/C=C/C(C)=C/C(=O)Nc2ccc(O)cc2)C(C)(C)CCC1` the growth was 27.7% (inactive).
In the case of `CCCCCCCCCCCCCCCCOc1ccc(C)cc1`, the growth is reported as 114% (inactive).
For `COc1cc(C(=O)N/N=C/c2ccc(N(C)C)cc2)cc(OC)c1OC`, the growth was 3.54% (active).
`CC1(c2ccc3ccccc3c2)CCC(=O)O1` (stereo unspecified) was tested, and the growth was 112% (inactive).
`CCCCOc1cc(C(=O)NCCN(CC)CC)c2ccccc2n1` was tested, and the growth was 110% (inactive) and 103% (inactive).

Each compound was assayed on HOP-92 NSCLC in the same assay as above. Conditions: 10 µM.
For `CNC(=O)c1cc(Oc2ccc(CC(=O)Nc3cc(C(C)(C)C)nn3C)cc2)ccn1`, the growth was 93.5% (inactive).
With `CC#C[C@]1(O)CC[C@H]2[C@@H]3CCC4=CC(=O)CCC4=C3[C@@H](c3ccc4c(c3)OCO4)C[C@@]21C` the growth was 66.1% (inactive).
For `CCc1ccccc1-n1c(N)c(C#N)c(-c2ccc(OC)c(OC)c2)c(C#N)c1=O`, the growth was 126% (inactive).

Same assay, conditions: 10 µM unless noted
With `Cc1cc(O)c(C(C)C)cc1N` the growth was 100% (inactive).
In the case of `O=C(c1ccc(Cl)cc1)C(NCCO)c1ccc(Cl)cc1` (stereo unspecified), the growth is reported as 72.9% (inactive) and 89.4% (inactive).
With `O=C(O)CN(CCN(CC(=O)O)CC(=O)O)CCN(CC(=O)O)CC(=O)O` the growth was 103% (inactive) and 102% (inactive).
In the case of `O=S1(=O)CC(Br)C(Br)C1` (stereo unspecified), the growth is reported as 5.91% (active) and 37.5% (inactive).
`Cc1ccc(S(=O)(=O)Nc2ccc3cc([N+](=O)[O-])ccc3c2[N+](=O)[O-])cc1` was tested, and the growth was 27.9% (inactive) and -8.68% (active).
With `CCc1c(CC(=O)O)c2cc(C)ccc2n1Cc1ccc(Cl)cc1` the growth was 88% (inactive) and 91.7% (inactive).
`COc1cc(/C=N/Nc2nc3c([nH]2)c(=O)n(C)c(=O)n3C)ccc1O` was tested, and the growth was 102% (inactive).
For `O=C1C2=C(C(=O)c3ccccc31)C(O)(S(=O)(=O)O)C(O)(S(=O)(=O)O)C1N=CC=CC21` (stereo unspecified), the growth was -2.69% (active).
For `COc1c(/C(C)=N/N=c2sc(C(C)=O)nn2-c2ccc(Cl)cc2)c(Oc2ccccc2)c(OC)c2occc12`, the growth was 90.9% (inactive) and 93.5% (inactive).
For `O=[N+]([O-])c1ccccc1N(S(=O)(=O)c1ccccc1)S(=O)(=O)c1ccccc1`, the growth was 92.8% (inactive) and 101% (inactive).
In the case of `CCOc1ccc2c(S(=O)(=O)O)cccc2c1[N+](=O)[O-]`, the growth is reported as 104% (inactive) and 78.3% (inactive).
For `CC1=C(/C=C/C(C)=C/C=C/C(C)=C/C(=O)O)C(C)(C)CCC1`, the growth was 66.8% (inactive) and 77% (inactive) and 26.4% (inactive).
`CCN(CC)C(=O)c1cccnc1` was tested, and the growth was 117% (inactive).
In the case of `COc1ccc(S(=O)(=O)N2CCOCC2)cc1NC(=O)c1[nH]c(C)c2c1CCCCC2=O`, the growth is reported as 111% (inactive) and 27% (inactive).
For `CCC(=O)C(CC)c1cccc(OC)c1` (stereo unspecified), the growth was 97.3% (inactive).
In the case of `Cn1cc(-c2cc3c(Nc4ccc(CC(=O)Nc5cc(C(C)(C)C)on5)cc4)ncnc3[nH]2)cn1`, the growth is reported as 5.01% (active) and -5.97% (active).
In the case of `O=[N+]([O-])c1ccc2nc3c4ccccc4c4ccccc4c3nc2c1`, the growth is reported as 61% (inactive).
In the case of `COc1ccccc1/C=N\N=C(N/N=C/c1ccccc1OC)N/N=C/c1ccccc1OC`, the growth is reported as 68.2% (inactive) and 15.3% (inactive).
For `CN(C)c1ccc(C(Cc2ccc3ccccc3n2)Cc2ccc3ccccc3n2)cc1`, the growth was -4.12% (active) and 50.7% (inactive).
In the case of `CO/N=C/C=C\C(=O)N/C=C/C[C@H]1/C=C/[C@H](O)/C=C\C=C\c2cccc(O)c2C(=O)O1`, the growth is reported as 23.9% (inactive) and -9.99% (active).
With `CCN(CC)CCCC(C)Nc1cnc(C(=O)Nc2cc(F)cc3cccnc23)cn1` (stereo unspecified) the growth was 37.5% (inactive) and -76.6% (active).
For `O=[N+]([O-])c1ccc(N/N=C\c2cc(Br)ccc2O)nc1`, the growth was 37.9% (inactive).
For `COc1ccc(NC(=S)Nc2ccccn2)cc1`, the growth was 77% (inactive).
In the case of `CN(C)c1ccc(/C=C(\C#N)c2ccccc2)cc1`, the growth is reported as 53.9% (inactive) and 39.5% (inactive) and 14% (inactive).
With `CN(C)CCCN1c2ccccc2Sc2ccc(Cl)cc21` the growth was 47.1% (inactive) and 99.2% (inactive).
In the case of `O=S(=O)(Nc1ccccc1)C1CCCCC1`, the growth is reported as 113% (inactive) and 108% (inactive).
`CC1=C(/C=C/C(C)=C/C=C/C(C)=C/C(=O)Nc2ccc(O)cc2)C(C)(C)CCC1` was tested, and the growth was 103% (inactive).
With `COc1cc(C(=O)N/N=C/c2ccc(N(C)C)cc2)cc(OC)c1OC` the growth was 46.8% (inactive).
For `CC1(c2ccc3ccccc3c2)CCC(=O)O1` (stereo unspecified), the growth was 106% (inactive).
For `CCCCOc1cc(C(=O)NCCN(CC)CC)c2ccccc2n1`, the growth was 45.8% (inactive) and 51.7% (inactive).
